We go through 8 compounds from PubChem BioAssay (Tox21).

Experiment [1] is described as follows: qHTS RealTime-Glo MT Cell Viability Assay in HEK293 cells - 0 hour (AID 1224880). Note: top concentration of the series differs between compounds; nearly all actives have a fitted effect of over 45% in size. The method, boiled down:
(§1)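 Viable HEK293 cells reduce a cell-permeant prosubstrate; the product diffuses out and is consumed by NanoLuc in the medium to give light. Compounds went in after a 5 h incubation and plates were read over the treatment course.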
(In general: qHTS replaces the single test concentration by a dilution series.)

The nature of experiment [2]: A CellTox Green Cytotoxicity Assay to monitor cytotoxicity in HEK293 cells - 32 hour (AID 1224881). Note: nearly all actives have a fitted effect of over 40% in size. The method, boiled down:
(§2)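 Fluorescence intensity, read at 0, 8, 16, 24, 32 and 40 h of compound treatment, reflected dye binding to DNA of dead HEK293 cells; compounds (23 nL, DMSO) were added 5 h after plating cells with reagent.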

Experiment [3] in a line: A CellTox Green Cytotoxicity Assay to monitor cytotoxicity in HepG2 cells - 0 hour (AID 1224882). Note: nearly all actives have a fitted effect of over 35% in size. The method, boiled down: (§3)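 Using 1536-well format, dye-containing HepG2 suspension was seeded, allowed 5 h at 37 C/5% CO2, dosed by pintool with compounds, positive and negative controls, and imaged for fluorescence across 40 h.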
The nature of experiment [4]: A CellTox Green Cytotoxicity Assay to monitor cytotoxicity in HepG2 cells - 32 hour (AID 1224883). Note: nearly all actives have a fitted effect of over 50% in size. The method, boiled down: as §3
Experiment [5] is described as follows: A CellTox Green Cytotoxicity Assay to monitor cytotoxicity in HEK293 cells - 8 hour (AID 1224884). Note: nearly all actives have a fitted effect of over 35% in size. The method, boiled down:
as §2

Experiment [6] is described as follows: qHTS RealTime-Glo MT Cell Viability Assay in HepG2 cells - 16 hour (AID 1224885). Note: nearly all actives have a fitted effect of over 50% in size. The method, boiled down: (§4)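 HepG2 cells (600/well) were dispensed with RealTime-Glo reagents, incubated 5 h at 37 °C, then treated with compounds in DMSO for up to 40 h. Nonlytic NanoLuc luminescence reflecting viable cells was read at each stated time point.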
Experiment [7] in a line: qHTS RealTime-Glo MT Cell Viability Assay in HEK293 cells - 24 hour (AID 1224886). Note: nearly all actives have a fitted effect of over 50% in size. Note: potency is the fitted concentration of half-maximal effect. The method, boiled down:
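HEK293 cells seeded with NanoLuc/prosubstrate reagent, rested 5 h at 37 C, then dosed and kept at 37 C up to 40 h. Nonlytic real-time luminescence from viable cells read at 0, 8, 16, 24, 32 and 40 h.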

Experiment [8] in a line: qHTS RealTime-Glo MT Cell Viability Assay in HEK293 cells - 8 hour (AID 1224887). Note: nearly all actives have a fitted effect of over 50% in size. Note: potency is the fitted concentration of half-maximal effect. The method, boiled down: as §1
Experiment [9] in a line: A CellTox Green Cytotoxicity Assay to monitor cytotoxicity in HEK293 cells - 16 hour (AID 1224888). Note: nearly all actives have a fitted effect of over 35% in size. The method, boiled down:
as §2

A short description of experiment [10]: qHTS RealTime-Glo MT Cell Viability Assay in HepG2 cells - 0 hour (AID 1224889). Note: nearly all actives have a fitted effect of over 50% in size. The method, boiled down: as §4
Experiment [11] is described as follows: A CellTox Green Cytotoxicity Assay to monitor cytotoxicity in HepG2 cells - 8 hour (AID 1224890). Note: nearly all actives have a fitted effect of over 45% in size. The method, boiled down:
as §3

Experiment [12] is described as follows: qHTS assay to identify small molecule antagonists of the estrogen receptor alpha (ER-alpha) signaling pathway using the BG1 cell line in the presence of 0.1 nM 17-beta-estradiol - cell viability counter screen (AID 1259241). Note: nearly all actives have a fitted effect of over 40% in size. Note: potency is the fitted concentration of half-maximal effect. The method, boiled down: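 Cells were plated and left 24 hr, compounds in DMSO were pinned in, 17beta-estradiol was added to 0.1 nM final, and after 22 hr CellTiter-Fluor reagent was added for 30 min before fluorescence was read.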

Experiment [13] is described as follows: qHTS assay to identify small molecule antagonists of the androgen receptor (AR) signaling pathway using the MDA cell line in the presence of 0.5 nM R1881 - cell viability counter screen (AID 1259242). Note: nearly all actives have a fitted effect of over 45% in size. Note: potency is the fitted concentration of half-maximal effect. The method, boiled down: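 Viability of MDA-kb2 cells was multiplexed with the luciferase AR readout; after 16 hr with compounds and R1881 at 0.5 nM final, CellTiter-Fluor fluorescence was recorded.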

Experiment [14] deals with Estrogen receptor (Homo sapiens) (UniProt P03372). The experiment is described as follows: qHTS assay to identify small molecule antagonists of the estrogen receptor alpha (ER-alpha) signaling pathway using the BG1 cell line in the presence of 0.1 nM 17-beta-estradiol (AID 1259244). Note: nearly all actives have a fitted effect of over 50% in size. Note: potency is the fitted concentration of half-maximal effect. The method, boiled down: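 Estradiol at 0.1 nM (final) stimulates the endogenous ER-alpha of VM7Luc4E2 cells carrying an ERE-driven luciferase; compounds are co-incubated 22 h at 37C and luciferase output quantified by luminescence.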
Chain of Estrogen receptor (Homo sapiens) (P03372 whole entry, looked up): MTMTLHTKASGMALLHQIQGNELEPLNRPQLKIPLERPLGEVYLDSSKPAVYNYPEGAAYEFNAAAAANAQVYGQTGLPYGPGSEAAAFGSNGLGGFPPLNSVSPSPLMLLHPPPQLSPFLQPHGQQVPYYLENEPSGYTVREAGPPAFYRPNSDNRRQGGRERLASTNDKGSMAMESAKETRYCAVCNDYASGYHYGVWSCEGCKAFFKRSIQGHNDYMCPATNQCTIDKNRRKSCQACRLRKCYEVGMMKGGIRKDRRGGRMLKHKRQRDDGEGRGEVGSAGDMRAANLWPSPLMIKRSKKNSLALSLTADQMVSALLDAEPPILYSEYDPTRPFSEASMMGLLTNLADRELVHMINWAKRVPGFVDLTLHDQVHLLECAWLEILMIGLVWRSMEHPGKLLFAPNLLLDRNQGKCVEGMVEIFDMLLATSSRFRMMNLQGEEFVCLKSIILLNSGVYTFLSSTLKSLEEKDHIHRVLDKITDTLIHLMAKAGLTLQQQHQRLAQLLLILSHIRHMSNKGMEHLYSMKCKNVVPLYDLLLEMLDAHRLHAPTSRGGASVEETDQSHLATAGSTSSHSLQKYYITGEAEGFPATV

The nature of experiment [15]: qHTS assay to identify small molecule phospholipidosis (PLD) inducers (AID 1259344; active = well fitted curve in the direction sought with a large enough effect; an effect the other way counts as inactive or inconclusive). The method, boiled down: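 HepG2 cells, 900/well, treated with compound plus LipidTOX Red for 24 h at 37 C; amiodarone positive and DMSO negative controls. Fixed with paraformaldehyde/Hoechst, then high-content imaging scored LipidTOX pit count and integrated intensity per well and per cell.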

A short description of experiment [16]: qHTS assay to identify small molecule HDAC inhibitors (AID 1259364).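 Note: wild-type HCT-116 cells with endogenous class I/II HDAC activity; top concentration of the series differs between compounds; nearly all actives have a fitted effect of over 45% in size.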 The method, boiled down:
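Read-out: luminescence of HDAC-Glo I/II reagent, 30 min RT, reflecting class I/II deacetylase activity in whole HCT-116 cells pre-exposed 2 h to DMSO-dissolved compounds.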

Experiment [17] in a line: qHTS assay to identify small molecule HDAC inhibitors - cell viability counter screen (AID 1259365). Note: nearly all actives have a fitted effect of over 50% in size. Note: potency is the fitted concentration of half-maximal effect. The method, boiled down: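 Counter screen in wild-type HCT-116 cells: compounds dissolved in DMSO are pin-transferred onto overnight-plated cells and left 2hr at 37C. ATP-based CellTiter-Glo luminescence then measures viable cells.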
A short description of experiment [18]: qHTS assay to identify small molecule agonists of the sonic hedgehog signaling (Shh) pathway - cell viability counter screen (AID 1259366). Note: nearly all actives have a fitted effect of over 50% in size. Note: potency is the fitted concentration of half-maximal effect. The method, boiled down: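 Cells are plated at 2,000 per well and left 4hr at 37C, 5% CO2 before compound addition. After 23hr of treatment, CellTiter-Fluor reagent is added for 1hr at 37C and fluorescence is measured.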

Experiment [19] is described as follows: qHTS assay to identify small molecule antagonists of the sonic hedgehog signaling (Shh) pathway - cell viability counter screen (AID 1259367). Note: nearly all actives have a fitted effect of over 55% in size. Note: potency is the fitted concentration of half-maximal effect. The method, boiled down:
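NIH/3T3-derived Gli1-Luc reporter cells, 2,000/well, plated 4 hr before compound addition, then stimulated with conditioned medium for 24 hr at 37C. Viability measured in the same wells by CellTiter-Fluor fluorescence, reagent added at 23 hr for 1 hr.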

Experiment [20] concerns the target Androgen receptor (Homo sapiens) (UniProt P10275). In words: qHTS assay to identify small molecule antagonists of the androgen receptor (AR) signaling pathway using the MDA cell line in the presence of 0.5 nM R1881 (AID 1259243). Note: nearly all actives have a fitted effect of over 50% in size. The method, boiled down: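 Reporter cells cultured without CO2 receive test chemicals, then 0.5 nM R1881 final; after 16 hr at 37C, ONE-Glo is added and light output recorded.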

Structures are written as SMILES. Results filed as inconclusive are left out. The source holds several records for some structures; these can differ, active in one and inactive in another. Activity calls are given as the source filed them. Unless noted, calls come from the whole dose curve; as a rule, active = well fitted curve in the direction sought with a large enough effect in the repeat runs; inconclusive = weak or mixed curves; inactive = no such curve, though single readings can be large; an effect the other way counts as inactive or inconclusive.

Chain of Androgen receptor (Homo sapiens) (P10275 whole entry, looked up): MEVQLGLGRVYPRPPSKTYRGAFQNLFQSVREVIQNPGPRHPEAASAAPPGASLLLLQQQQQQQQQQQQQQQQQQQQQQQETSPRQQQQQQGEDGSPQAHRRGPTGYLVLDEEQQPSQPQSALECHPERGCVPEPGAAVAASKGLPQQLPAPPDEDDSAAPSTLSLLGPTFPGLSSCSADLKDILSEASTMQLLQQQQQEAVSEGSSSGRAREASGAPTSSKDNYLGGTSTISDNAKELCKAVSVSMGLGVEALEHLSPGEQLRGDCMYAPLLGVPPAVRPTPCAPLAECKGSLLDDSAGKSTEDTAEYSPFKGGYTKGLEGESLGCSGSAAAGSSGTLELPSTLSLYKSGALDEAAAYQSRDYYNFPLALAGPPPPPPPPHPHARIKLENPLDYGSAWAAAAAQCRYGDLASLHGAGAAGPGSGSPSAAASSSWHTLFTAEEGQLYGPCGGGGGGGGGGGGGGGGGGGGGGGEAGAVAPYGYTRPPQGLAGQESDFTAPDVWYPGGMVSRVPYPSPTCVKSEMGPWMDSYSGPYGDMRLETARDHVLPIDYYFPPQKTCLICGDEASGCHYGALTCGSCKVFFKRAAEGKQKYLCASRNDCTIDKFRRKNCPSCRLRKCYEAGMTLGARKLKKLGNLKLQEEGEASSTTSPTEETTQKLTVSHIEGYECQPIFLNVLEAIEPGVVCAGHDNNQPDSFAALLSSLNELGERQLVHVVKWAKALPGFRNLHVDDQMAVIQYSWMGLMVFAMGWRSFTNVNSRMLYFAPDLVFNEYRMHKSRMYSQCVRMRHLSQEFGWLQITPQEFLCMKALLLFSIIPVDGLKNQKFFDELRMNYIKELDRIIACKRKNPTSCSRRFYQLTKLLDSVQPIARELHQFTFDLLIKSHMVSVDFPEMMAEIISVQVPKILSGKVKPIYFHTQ

As to `COc1ccc2nc(S(=O)Cc3ncc(C)c(OC)c3C)[nH]c2c1` (stereo not given), the Potency entry in experiment [1], in [2], in [3], in experiment [4], in [5] and in [6] was “inactive” each time. The Potency entry in experiment [9], in [10], in experiment [11], in experiment [12], in experiment [13] and in experiment [14] was “inactive” in each case. In addition, the Potency entry in experiment [15], in [16], in [17], in [18] and in experiment [19] was “inactive” each time. Besides, the Potency was 21.6 µM (active) and inactive in experiment [7]; 24.3 µM (active) and inactive in experiment [8].

In the case of `CNC1CCCN(c2c(F)cc3c(=O)c(C(=O)O)cn(C4CC4)c3c2OC)C1` (stereo not given), the Potency result in [1], in experiment [2], in experiment [3], in experiment [4], in [5] and in experiment [6] was “inactive” in each case. The Potency result in experiment [7], in [8], in experiment [9], in [10], in experiment [11] and in experiment [12] was “inactive” each time. For the same compound, the Potency result in experiment [13], in experiment [14], in experiment [15], in [17] and in experiment [18] was “inactive” throughout.

Consider `CCN(Cc1cccc(S(=O)(=O)O)c1)c1ccc(C(=C2C=CC(=[N+](CC)Cc3cccc(S(=O)(=O)O)c3)C=C2)c2ccc(O)cc2S(=O)(=O)[O-])cc1`, for which the Potency result in experiment [1], in [2], in experiment [3], in experiment [4], in experiment [5] and in experiment [6] was “inactive” throughout. Besides, the Potency entry in experiment [7], in [8], in experiment [9], in experiment [10] and in [11] was “inactive” in each case. Further, the Potency in experiment [12] is 16.6 µM (active); in [13], 18.6 µM (active); in experiment [14], 16.6 µM (active); in [17], 9.32 µM (active); in experiment [18], 16.6 µM (active); in experiment [19], 16.6 µM (active).

Take `CCC(C)(C)C(=O)O`: the Potency result in experiment [1], in experiment [2], in experiment [3], in [4], in experiment [5] and in experiment [6] was “inactive” throughout. Further, the Potency result in [7], in experiment [8], in [9], in experiment [10], in experiment [11] and in experiment [12] was “inactive” in each case. Moreover, the Potency result in experiment [13], in experiment [20], in experiment [17], in experiment [18] and in experiment [19] was “inactive” each time.

Take `[Cl][Nd]([Cl])[Cl]`: the Potency entry in experiment [1], in experiment [2], in [3], in [4], in experiment [5] and in experiment [6] was “inactive” each time. The Potency result in experiment [7], in [8], in experiment [9], in [10], in [11] and in experiment [12] was “inactive” each time. The Potency entry in [13], in [14], in experiment [16] and in experiment [17] was “inactive” in each case.

For `Oc1cccc2[nH]ccc12`, the Potency result in experiment [1], in [2], in experiment [3], in [4], in experiment [5] and in experiment [6] was “inactive” each time. Besides, the Potency result in experiment [7], in experiment [8], in experiment [9], in [10], in experiment [11] and in experiment [12] was “inactive” each time. Also, the Potency result in experiment [13], in experiment [20], in experiment [14], in experiment [16], in experiment [17] and in experiment [18] was “inactive” each time.

Take `Cc1ccc(N(CCO)CCO)cc1`: the Potency entry in experiment [1], in experiment [2], in [3], in experiment [4], in [5] and in [6] was “inactive” each time. For the same compound, the Potency result in [7], in experiment [8], in experiment [9], in [10], in experiment [11] and in experiment [12] was “inactive” in each case. The Potency entry in [13], in [14], in experiment [16], in experiment [17], in experiment [18] and in [19] was “inactive” each time.

For `FC(F)(F)C(F)(F)C(F)(F)C(F)(F)CCI`, the Potency entry in experiment [1], in experiment [2], in experiment [3], in experiment [4], in experiment [5] and in experiment [6] was “inactive” throughout. The Potency entry in experiment [7], in [8], in experiment [9], in experiment [10], in experiment [11] and in experiment [12] was “inactive” in each case. The Potency entry in experiment [13], in experiment [14], in experiment [16], in experiment [17], in experiment [18] and in experiment [19] was “inactive” throughout.
